From PubChem
CD11b adhes inh: CD11b/CD18-fibrinogen binding inhibition; P05107+P11215; K562 CD11b/CD18 adhesion to fibrinogen, ATPlite luminescence; Mn2+ added to activate the integrin; inhibition, % at 10 µM; actives 0.54% (n = 93,000); AID 1497;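 active = primary inhibition of 50% or more at 10 µM, then 40% or more on retest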
Target sequence (P05107 whole entry, looked up, other chains not shown): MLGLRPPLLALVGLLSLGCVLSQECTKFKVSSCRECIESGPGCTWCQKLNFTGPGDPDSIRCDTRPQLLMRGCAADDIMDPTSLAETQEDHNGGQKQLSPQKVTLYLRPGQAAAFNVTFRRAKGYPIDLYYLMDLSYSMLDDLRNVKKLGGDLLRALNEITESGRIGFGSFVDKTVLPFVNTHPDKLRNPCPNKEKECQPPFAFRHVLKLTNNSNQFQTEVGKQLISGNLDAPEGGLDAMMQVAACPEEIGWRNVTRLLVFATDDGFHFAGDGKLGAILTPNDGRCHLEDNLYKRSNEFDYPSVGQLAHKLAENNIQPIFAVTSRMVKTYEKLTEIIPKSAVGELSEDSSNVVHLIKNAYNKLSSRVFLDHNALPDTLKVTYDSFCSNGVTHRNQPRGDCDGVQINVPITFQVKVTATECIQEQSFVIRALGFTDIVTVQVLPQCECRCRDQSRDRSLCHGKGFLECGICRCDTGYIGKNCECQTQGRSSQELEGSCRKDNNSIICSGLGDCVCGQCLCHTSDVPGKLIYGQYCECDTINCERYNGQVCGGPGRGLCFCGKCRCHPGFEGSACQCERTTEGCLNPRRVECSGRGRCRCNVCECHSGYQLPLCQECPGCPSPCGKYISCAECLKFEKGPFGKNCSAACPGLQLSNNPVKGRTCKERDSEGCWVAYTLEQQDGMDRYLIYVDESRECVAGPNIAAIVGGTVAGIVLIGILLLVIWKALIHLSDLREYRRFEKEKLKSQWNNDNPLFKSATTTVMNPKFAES
Mac1 fbg enh: CD11b/CD18-fibrinogen binding enhancement; P05107+P11215; K562 CD11b/CD18 adhesion to fibrinogen, ATPlite luminescence; actives 0.07% (n = 93,000); activation, % at 10 µM;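 active = 10 µM primary screen giving 50% or more activity, confirmed by 40% or more on retest at that dose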
CYP2C19 activ: cytochrome P450 2C19 (human) activation; AID 1025; recombinant CYP2C19, luciferin-H EGE luminescence; stronger effect = higher value; 0 = fully inhibited enzyme, 1 = untreated enzyme; 96,000 tested, under 10 active; P33261; activation factor at 5 µM;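 active = activation factor of at least 2 at 5 µM in the primary screen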;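 note: 0 = wells with 2.5 mM tranylcypromine and 1 = vehicle-only wells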
CYP2C19 inhib: blocks human cytochrome P450 2C19; P33261; CYP2C19 Supersomes, luciferin-H EGE luminescence, 30 min; inhibition, % at 5 µM; actives 21% (n = 96,000); AID 778;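 active = CYP2C19 inhibition above a set limit at 5 µM in the primary screen, cut at about 50% in these data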;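 note: plate controls were negative control wells for no effect and 2.5 mM tranylcypromine positive control for full effect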
CYP2C9 activ: CYP2C9 (human) activation | recombinant CYP2C9, luciferin-H conversion, luminescence; stronger effect = higher value; factor 1 = untreated enzyme, 0 = blocked | activation factor at 5 µM | actives 1.4% (n = 96,000);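 active = activation factor of 2 or more for CYP2C9 at a 5 µM dose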;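 note: 0 = sulfaphenazole-blocked wells and 1 = vehicle-only wells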
CYP2C9 inh: blocks human cytochrome P450 2C9 | P11712 | CYP2C9 Supersomes, luciferin-H conversion, luminescence | inhibition, % at 5 µM | actives 20% (n = 96,000);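 active = blocking of liver enzyme CYP2C9 beyond about 50% at 5 µM, limit read from the data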
* marks the source's active call; other numbers are inactive results; . = no result shown. An excerpt weighted towards active compounds, which were near 28% of everything screened.

SMILES	CD11b adhes inh	Mac1 fbg enh	CYP2C19 activ	CYP2C19 inhib	CYP2C9 activ	CYP2C9 inh
CCCC(=O)Nc1nn(CCC)c2nc3ccccc3cc12	13.8	-7.2	0.8	23.9	0.5	49.3
Cc1nc(NC(=O)c2ccccc2)sc1-c1csc(N)n1	-8.9	-0.2	0.8	19.4	0.5	54.4*
COc1cccc(NC(=O)CN(c2ccc(C)cc2)S(=O)(=O)c2c(C)nn(C)c2C)c1	2.6	-4.6	0.3	69.1*	0.2	75.7*
Cc1csc(NC(=O)C2CCN(C(=O)CSc3nnc(C)n3Cc3ccccc3)CC2)n1	-13.5	2.6	0.6	35.6	0.6	43.0
O=C(COc1ccc(Br)cc1)N1CCN(c2ccccc2)CC1	7.7	-1.6	0.3	70.6*	0.6	36.7
COC(=O)COn1c(SCC(=O)OC)nc2ccccc2c1=O	-3.8	-6.9	0.7	31.5	0.7	27.6
Cc1cc2c(c(=O)o1)C(C13C=CC(CC1)C3)C(C#N)=C(N)O2 (configuration not stated)	.	.	0.3	72.4*	0.2	75.4*
Cc1ccc(Cn2nnc3c(=O)[nH]c(C4CCCN(C(=O)Nc5ccc(F)cc5F)C4)nc32)cc1 (configuration not stated)	.	.	0.6	40.1	0.5	53.5*
COCc1cc(=O)[nH]c(/N=C(\N)Nc2ccc(C)cc2)n1	-16.4	1.1	0.9	10.9	0.7	33.7
CC(Oc1cccc(Cl)c1)C(=O)NCCCCc1ccccc1 (configuration not stated)	-22.3	-5.5	.	.	.	.
CC(=O)N(CCN(C(C)=O)c1ccccc1)c1ccccc1	6.4	-5.1	0.3	72.8*	1.2	-21.4
O=C(Cc1cccs1)NCc1ccncc1	1.2	-0.8	1	3.5	0.9	13.3
Clc1cc(Cl)c(OCc2nc(-c3ccccn3)no2)cc1Cl	-4.2	-2.4	0.9	8.1	0.9	7.3
O=C(CN1CCC(n2nnc3cc(F)ccc32)CC1)NC1CC1	-17.4	-4.0	0.9	9.2	1	4.7
CC(=O)Nc1nonc1NC(=O)CSc1nc2ccccc2o1	1.4	-0.3	0.5	53.4*	0.6	36.5
COC(=O)c1ccc(NC(=O)CSC2=Nc3ccccc3C3CC=NN23)cc1 (configuration not stated)	2.5	-1.0	0.3	67.7*	0.3	69.3*
Cc1ccc2nc(N3C(=O)C(O)=C(C(=O)c4ccco4)C3c3cccs3)sc2c1 (configuration not stated)	51.9*	-6.5	0.9	9.1	0	96.0*
COC(=O)c1ccccc1NC(=S)N(Cc1ccc2c(c1)OCO2)Cc1cc2cccc(C)c2[nH]c1=O	-0.8	9.8	.	.	.	.
CCSc1nc2sc3c(c2c(=O)n1C1CCCCC1)CCN(C)C3	-3.6	-1.9	0.3	71.4*	0.6	42.8
COc1ccc(N2C(=O)C3[C@@H](C2=O)C2(Cl)C(Cl)=C(Cl)C3(Cl)C2(OC)OC)cc1 (some centres not stated)	-4.5	5.5	.	.	.	.
CCOC(=O)c1ccccc1NC(=O)c1ccc(NS(C)(=O)=O)cc1	.	.	0.6	40.0	0.6	35.6
CCOC(=O)C1Cc2c([nH]c3ccccc23)CN1 (configuration not stated)	4.3	6.7	0.4	56.3*	1	3.0
O=C(O)Cn1nc(C(F)(F)F)c2c1CCC2	-1.6	3.3	0.8	20.8	1.2	-19.8
COCCn1c(SCc2cccnc2)nnc1-c1c[nH]c2ccccc12	-14.5	-2.6	0.2	75.1*	0.4	55.0*
O=C(O)CSCCC(=O)Nc1ccc(F)cc1	-10.2	-6.0	1	-2.1	1	0.9
SMILES	CD11b adhes inh	Mac1 fbg enh	CYP2C19 activ	CYP2C19 inhib	CYP2C9 activ	CYP2C9 inh
COc1cccc(CNC(=O)CCNS(=O)(=O)c2cccs2)c1	-16.4	-0.4	0.1	90.1*	0.9	5.8
COc1ccc2cc(CN(Cc3ccco3)Cc3nnnn3C3CCCCC3)c(=O)[nH]c2c1	-3.9	4.7	0.2	84.0*	0.1	87.2*
Cc1[nH]n(-c2ccc([N+](=O)[O-])cc2)c(=O)c1C=NCCN1CCN(C(=O)c2ccccc2)CC1	1.3	-6.0	0.4	59.2*	0.3	65.2*
N#Cc1nc(-c2ccccc2Cl)oc1NCc1ccco1	.	.	0.4	63.8*	0.2	82.6*
CCOC(=O)c1c(C)[nH]c(C)c1C(=O)COC(=O)c1ccc(Cl)c(S(N)(=O)=O)c1	3.9	-1.6	0.1	91.5*	0.8	16.5
Fc1ccc(NC(=S)NCc2ccccn2)cc1	.	.	0.9	13.1	1	-1.7
O=C1C2C3C=CC(C3)C2C(=O)N1c1cccnc1 (configuration not stated)	1.0	-1.0	1.1	-9.9	1.1	-10.3
O=C(COC(=O)c1ccc([N+](=O)[O-])o1)Nc1cccc(S(=O)(=O)N2CCOCC2)c1	3.2	0.5	.	.	.	.
COc1ccc(S(=O)(=O)Nc2ccc(S(=O)(=O)N3CCCCC3)cc2)cc1	.	.	0.8	15.9	0.2	80.9*
CCOC(=O)c1ccc2c(c1)nc(C1CCN(S(=O)(=O)c3cccs3)CC1)n2CC	14.2	-4.2	0.2	84.5*	0.1	86.9*
COc1ccc(-c2c3c(nc4sc(C(=O)Nc5cc(C)on5)c(N)c24)CCC3)cc1	27.3	109.3	0.7	27.3	0.5	50.8*
Cc1nc2ccccc2n1CC(O)Cn1c(C(F)(F)F)nc2ccccc21 (configuration not stated)	-3.9	-3.2	0.7	33.0	0.3	72.2*
O=C(O)CCN1Cc2ccccc2C1=O	-5.6	-2.6	1	-4.8	1	-1.9
COc1ccc(-c2noc(CN(C)S(=O)(=O)c3ccc(Cl)cc3)n2)cc1OC	-15.9	10.1	0.6	42.5	0.9	13.3
Cc1cccc(/C=C2\CCC(=C3SCCCS3)C2=O)c1	.	.	1	3.9	1.1	-9.3
O=C(OCC(=O)N1CCN(C(=O)c2ccco2)CC1)c1cn(-c2ccccc2)nc1-c1ccccc1	1.1	0.1	0.6	42.8	0.3	67.6*
O=C(NNS(=O)(=O)c1ccc(Cl)cc1)c1cnn(-c2ccccc2)c1-n1cccc1	.	.	0.8	22.6	0.4	63.7*
